Hits are enriched below; roughly 3.9% of the tested compounds scored in any of these assays.
NSD2 inh: inhibitors of human histone methyltransferase NSD2; O96028; NSD2 peptide methylation, AlphaScreen, 120 min; inhibition, % at 12.5 µM; hit rate 0.54% among 310,000; in the data active means inhibition above about 50%
CDK5 p35 inh: CDK5/p35 (human) kinase inhibition. AID 488839. inhibition, % at 10 µM. Q00535+Q15078. Recombinant CDK5/p35, ADP-Glo luminescence, 60 min. hit rate 0.01% among 330,000;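 active means highest replicate inhibition of at least 50% and at least 75% of replicates reaching 50%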;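 further: plate controls were DMSO neutral control for no effect and GW8510 at 10 µM for full effect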
Target sequence (Q00535 whole entry, looked up): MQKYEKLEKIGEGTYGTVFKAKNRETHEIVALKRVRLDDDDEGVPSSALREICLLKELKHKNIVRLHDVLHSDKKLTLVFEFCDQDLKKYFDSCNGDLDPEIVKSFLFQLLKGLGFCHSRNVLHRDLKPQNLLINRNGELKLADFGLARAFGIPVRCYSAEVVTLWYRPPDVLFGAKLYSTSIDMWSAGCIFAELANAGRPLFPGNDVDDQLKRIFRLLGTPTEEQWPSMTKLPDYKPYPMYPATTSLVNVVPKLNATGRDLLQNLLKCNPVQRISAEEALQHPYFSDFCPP
Target sequence (Q15078 whole entry, looked up): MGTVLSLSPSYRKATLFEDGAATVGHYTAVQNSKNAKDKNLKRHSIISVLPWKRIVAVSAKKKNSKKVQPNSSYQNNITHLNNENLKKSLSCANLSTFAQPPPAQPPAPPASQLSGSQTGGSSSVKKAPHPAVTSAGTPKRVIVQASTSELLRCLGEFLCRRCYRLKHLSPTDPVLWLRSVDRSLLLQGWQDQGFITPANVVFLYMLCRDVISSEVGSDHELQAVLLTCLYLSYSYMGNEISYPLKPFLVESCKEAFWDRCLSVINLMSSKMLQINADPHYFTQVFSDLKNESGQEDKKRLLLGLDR
ALR inh: human ALR oxidase inhibition via reduced H2O2; hit rate 3.8% among 290,000; P55789; purified ALR, DTT oxidation, H2O2 HRP-luminol luminescence; inhibition, % (no concentration beside the values);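 active means mean replicate inhibition above about 79%, with every replicate also reaching it, limit read from the data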
Glyco luc inh: blocks N-linked glycosylation in D54 reporter cells. D54 ERlucT glycosylation luciferase reporter, 24 h; percent of 100 nM tunicamycin response. reporter increase, % at 12.5 µM. hit rate 0.23% among 360,000;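 active means mean luciferase reporter signal, scaled so untreated is 0 and the glycosylation-blocking control 100, at or above a set limit in every replicate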;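 further: luciferase carries N-glycosylation sites so blocking glycosylation raises the light; 0% = median of neutral control wells and 100% = median of 100 nM tunicamycin wells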
Casp6 inh: caspase-6 (human) enzyme inhibition | P55212 | purified caspase-6, Z-VEID-R110 cleavage fluorescence | inhibition, % at 12.5 µM | hit rate 0.53% among 350,000;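 active means mean inhibition across replicates at least about 35%, with every replicate also reaching that limit, limit read from the data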;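 further: 0% = median of neutral control wells and 100% = no fluorescence left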
SUMO Mot1 rescue: blocks SUMOylation pathway, rescuing yeast Mot1-301 growth. S. cerevisiae Mot1-301 growth rescue, ATP luminescence, 38.5C; percent above DMSO median, 100 means doubled. growth rescue, % at 18.8 µM. hit rate 1% among 320,000. AID 2716;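 active means every valid replicate shows activation above 250% relative to neutral control wells; inactive means the rest, any valid replicate at or below 250%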;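 further: OY570 slx delta 5 strain wells were the positive control but not used for scaling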
* = called active by the depositor; u = inconclusive; x = no result given.

SMILES	NSD2 inh	CDK5 p35 inh	ALR inh	Glyco luc inh	Casp6 inh	SUMO Mot1 rescue
Cc1cc([N+](=O)[O-])ccc1N1C(=O)c2ccc(C(=O)Nc3ccccc3C(=O)O)cc2C1=O	-1	-3	98*	1	-1	-5
O=C(Nc1sc2c(c1C(=O)O)CCC2)C(=O)N1CCOCC1	14	-2	2	1	37*	-12
COc1ccc(NC(=O)CC2C(=O)N(c3ccc(Cl)cc3)C(=S)N2CCc2ccncc2)cc1 (centres undefined)	0	-5	-6	3	5	4
Nc1ccc(N2CCN(c3ccc(Cl)c(Cl)c3)CC2)cc1	7	2	58	2	-1	94
Nc1nc(-c2ccccc2)cc(-c2ccccc2O)n1	x	7	0	35*	x	12
Cc1ccccc1NS(=O)(=O)c1cccc2nonc12	0	1	96*	-1	5	-11
CCN(CC)CCNC(=O)c1ccc2c(c1)NC(=O)c1ccccc1S2	18	0	-9	-6	-12	-7
Cc1cc2oc3cc(NCCC4CCCN4C)ccc3c(=O)c2cc1C (centres undefined)	x	3	91*	-3	-3	46
Cc1ccc(NC(=O)CCCn2c(=S)[nH]c3ccsc3c2=O)cc1C	1	2	84*	1	7	-4
COc1ccc(NC(=O)N(C)C[C@@H]2Oc3c(NC(=O)Nc4ccc5c(c4)OCO5)cccc3C(=O)N([C@H](C)CO)C[C@@H]2C)cc1	x	x	x	x	-1	x
O=C(CN1CCCCC1)Nc1ccc(S(=O)(=O)N2CCCCCC2)cc1	-3	-1	-18	-7	x	-6
CCN1C(=O)N/C(=C/c2ccc(C)o2)C1=O	7	-1	x	0	42*	-4
COCCNC(=S)N(CCc1c(C)[nH]c2ccccc12)Cc1cccnc1	14	0	97*	-1	-9	-7
COc1ccc(-c2cn(Cc3ccc(C(N)=O)cc3)c(-c3ccncc3)n2)cc1	x	2	98*	1	0	-7
O=C(CCc1c[nH]c2ccccc12)Nc1ccc(Nc2ccncc2)cc1	4	x	x	x	-26	x
Nc1ccc(SCc2cccnc2)cc1	-1	-2	100*	1	-4	20
CNC(=O)C[C@H]1CC[C@@H]2[C@@H](COc3ccc(NC(=O)Nc4cccc(C)c4)cc3C(=O)N2C)O1	x	x	x	x	1	x
COc1ccccc1N1CCN(C(=O)CCC(=O)N2CCN(c3ccccc3OC)CC2)CC1	1	-1	u	1	5	-16
COc1ccccc1CN1C(=O)CNC1=S	2	1	39	3	x	1
COc1ccc([C@H]2/C=C\CN(Cc3ccc(N(C)C)cc3)[C@@H](C)C(=O)N2Cc2ccc(F)cc2)cc1	x	-1	98*	0	0	23
COCCn1c(SCC(=O)Nc2cccc(NC(C)=O)c2)nc2c([nH]c3ccccc32)c1=O	-1	1	98*	x	3	25
CCCCCC(=O)N/N=C/c1ccc(N(C)C)cc1	3	1	90*	2	x	4
CCOC(=O)c1ccc2c(c1)n(CC)c(C)[n+]2CC	2	1	x	4	6	6
Cc1ccc(-c2cc(C(=O)Nc3ccc(S(=O)(=O)Nc4onc(C)c4C)cc3)c3ccccc3n2)cc1	47	1	98*	1	19	x
O=C(CSc1nnc(-c2cccnc2)n1Cc1ccco1)c1ccc(Br)cc1	1	1	96*	-1	x	22
SMILES	NSD2 inh	CDK5 p35 inh	ALR inh	Glyco luc inh	Casp6 inh	SUMO Mot1 rescue
Cc1ccc(C(=O)N/N=C(/CC(=O)c2cccs2)C(F)(F)F)cc1	9	0	62	-1	-2	11
O=C(CSc1nnc(-c2cccnc2)n1Cc1ccco1)c1ccc2ccccc2c1	1	-1	-12	0	x	231
Cc1cc(C)c2c(N)c3ccccc3nc2n1	x	-1	1	123*	x	-13
O=C(NCc1n[nH]c(=S)n1-c1ccc(Cl)c(Cl)c1)c1ccco1	-1	0	85*	2	4	0
COc1ccc(Br)cc1/C=C(\C(=O)O)c1ccc(S(=O)(=O)N2CCCCC2)s1	9	-1	x	1	37*	37
O=C(NNC(=S)Nc1ccc(Cl)cc1)c1cccs1	0	6	97*	3	-1	x
